Results on eight compounds are retold here after PubChem BioAssay (NCI).

Among the test systems are HCT-15 colon; HT29 colon; SNB-75 CNS; SNB-19 CNS; U251 CNS; PC-3 prostate; SK-MEL-5 melanoma; UACC-62 melanoma; LOX IMVI melanoma; SK-MEL-28 melanoma; SK-MEL-2 melanoma; EKVX NSCLC; SN12C renal; UO-31 renal; TK-10 renal; ACHN renal; CAKI-1 renal; A498 renal; CCRF-CEM leukemia; MOLT-4 leukemia.
Common to all, as to assay: NCI-60 one-dose screen, 48 h (100 = growth as untreated, 0 = no growth, -100 = all killed)
Holding throughout (conditions): 10 µM unless noted

Compounds without any hit were thinned out: in the full panel of roughly 83,000, 20% have a hit.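 96-well plates, one dose, 48 hours. Percent growth reported; active if below 10.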 Unmarked numbers belong to inactive results. Active and inactive are the calls of the source.

Regarding `Cn1c(=O)[nH]c(=O)c2nc3c(nc21)-c1ccccc1C3=O`, the growth was 102% with HCT-15 colon; 101% in the assay on HT29 colon; 88.9% with SNB-75 CNS; 98.1% in the assay with SNB-19 CNS; 106% in the assay with U251 CNS; 95.8% in the assay with PC-3 prostate. Besides, the growth in the assay on SK-MEL-5 melanoma is 98.5%; in the assay with UACC-62 melanoma it was 91.2%; in the assay on LOX IMVI melanoma it was 95.9%; in the assay with SK-MEL-28 melanoma, 97.4%; in the assay with SK-MEL-2 melanoma, 103%; in the assay with EKVX NSCLC, 95%. Moreover, the growth is 96.6% in the assay with SN12C renal; 83.8% in the assay with UO-31 renal; 102% in the assay with TK-10 renal; 94.2% in the assay on ACHN renal; 89.9% with CAKI-1 renal; 95.2% in the assay with A498 renal. In addition, the growth is 106% in the assay with CCRF-CEM leukemia and 105% in the assay with MOLT-4 leukemia.

Consider `N=C(N)c1ccc(-c2ccc(-c3cc(Cl)cc(Cl)c3)s2)s1`, for which the growth in the assay on HCT-15 colon was -84.8% (active); with HT29 colon, -80.1% (active); in the assay with SNB-75 CNS it was 3.24% (active); in the assay with SNB-19 CNS, -61.9% (active); in the assay on U251 CNS it was -86.5% (active); in the assay with PC-3 prostate, 35.6%. Moreover, the growth in the assay on SK-MEL-5 melanoma was 86.6%; in the assay on UACC-62 melanoma it was -74% (active); with LOX IMVI melanoma, -82.4% (active); in the assay with SK-MEL-28 melanoma, 33.7%; with SK-MEL-2 melanoma it was 83.4%; with EKVX NSCLC, -12.2% (active). Further, the growth in the assay with SN12C renal is -65.4% (active); in the assay on UO-31 renal it was -40.2% (active); in the assay with TK-10 renal, -26.5% (active); with ACHN renal, -54.2% (active); in the assay on CAKI-1 renal, 2.68% (active); with A498 renal, 73.6%. The growth was -12.4% (active) in the assay on CCRF-CEM leukemia and -41.9% (active) with MOLT-4 leukemia.

For `Cc1ccc2c(/C=C/C(=O)c3cc(CN4CCOCC4)c(O)c4nc(C)ccc34)cc(CN3CCOCC3)c(O)c2n1`, the growth was 0.566% (active) in the assay with HCT-15 colon; -6.31% (active) in the assay with HT29 colon; 23.3% in the assay with SNB-75 CNS; 36.4% in the assay with SNB-19 CNS; -24% (active) in the assay on U251 CNS; 19.9% with PC-3 prostate. Moreover, the growth in the assay on SK-MEL-5 melanoma is 4.68% (active); with UACC-62 melanoma, -0.641% (active); with LOX IMVI melanoma, -66.8% (active); in the assay with SK-MEL-28 melanoma it was -19.9% (active); with SK-MEL-2 melanoma it was -2.61% (active); in the assay with EKVX NSCLC it was 31.5%. Also, the growth was 7.92% (active) in the assay on SN12C renal; -16.8% (active) in the assay on UO-31 renal; 17.8% in the assay on TK-10 renal; -26.3% (active) in the assay with ACHN renal; 12.9% in the assay with CAKI-1 renal; -16.5% (active) with A498 renal. The growth was 3.28% (active) in the assay on CCRF-CEM leukemia and -2.3% (active) in the assay with MOLT-4 leukemia.

Take `COc1ccc(Nc2ncc(C#N)c(NCCCNC(=O)C3CCC3)n2)cc1`: the growth is 49.7% with HCT-15 colon; 61.9% in the assay on HT29 colon; 58.1% in the assay with SNB-75 CNS; 68.9% in the assay on SNB-19 CNS; 60.1% with U251 CNS; 71.9% in the assay with PC-3 prostate. Also, the growth was 92% in the assay on SK-MEL-5 melanoma; 78.1% in the assay with UACC-62 melanoma; 32.6% in the assay with LOX IMVI melanoma; 103% with SK-MEL-28 melanoma; 80.6% in the assay on SK-MEL-2 melanoma; 87.3% in the assay with EKVX NSCLC. Further, the growth was 35.3% in the assay on SN12C renal; 11.1% in the assay on UO-31 renal; 41.4% in the assay on TK-10 renal; 48.1% in the assay with ACHN renal; 26.3% in the assay with CAKI-1 renal; 52.8% in the assay with A498 renal. Also, the values for the growth in the assay with CCRF-CEM leukemia and in the assay with MOLT-4 leukemia were 45.5% and 34.7%, respectively.

For the compound `CSc1ccc(N2C(=N)C(=S)N(c3ccc(C)cc3)C2=O)cc1`, the growth in the assay with HCT-15 colon is 85.9%; with HT29 colon, 107%; in the assay with SNB-75 CNS, 89.9%; with SNB-19 CNS it was 101%; with U251 CNS, 91%; in the assay with PC-3 prostate it was 74%. For the same compound, the growth is 101% in the assay with SK-MEL-5 melanoma; 92.8% with UACC-62 melanoma; 87.4% with LOX IMVI melanoma; 106% with SK-MEL-28 melanoma; 118% in the assay with SK-MEL-2 melanoma; 93.9% in the assay on EKVX NSCLC. Besides, the growth in the assay with SN12C renal is 94%; in the assay with UO-31 renal, 75.5%; in the assay on TK-10 renal, 109%; in the assay on ACHN renal, 88.2%; in the assay on CAKI-1 renal, 82.7%; with A498 renal, 104%. Also, the figures for the growth with CCRF-CEM leukemia and with MOLT-4 leukemia were 80.6% and 89.8%, respectively.

Take `O=C(CSc1nnnn1-c1ccccc1)Nc1ccc(Oc2ccccc2)cc1`: the growth in the assay on HCT-15 colon was 97.4%; with HT29 colon it was 108%; with SNB-75 CNS, 101%; in the assay with SNB-19 CNS, 98.8%; with U251 CNS, 101%; in the assay with PC-3 prostate, 96.1%. The growth in the assay on SK-MEL-5 melanoma was 103%; with UACC-62 melanoma, 82.3%; with LOX IMVI melanoma, 104%; in the assay with SK-MEL-28 melanoma, 100%; in the assay on SK-MEL-2 melanoma it was 81%; with EKVX NSCLC, 100%. In addition, the growth was 88.4% with SN12C renal; 77.2% in the assay on UO-31 renal; 119% with TK-10 renal; 99.7% in the assay with ACHN renal; 107% with CAKI-1 renal; 103% in the assay with A498 renal. For the same compound, the growth is 114% with CCRF-CEM leukemia and 91.7% in the assay on MOLT-4 leukemia.

For `COc1ccc(C=Nc2c(C(=O)Nc3cccc(Cl)c3C)sc3nc(C)c(C(=O)/C=C/c4ccc(OC)cc4)cc23)cc1`, the growth was 19.6% in the assay with HCT-15 colon; 9.21% (active) in the assay on HT29 colon; -11.3% (active) in the assay with SNB-75 CNS; 11.7% in the assay on SNB-19 CNS; 23.6% in the assay with U251 CNS; 32.8% in the assay on PC-3 prostate. The growth in the assay with SK-MEL-5 melanoma is 3.54% (active); with UACC-62 melanoma, 7.41% (active); in the assay on LOX IMVI melanoma it was 19%; in the assay on SK-MEL-28 melanoma, 38.3%; in the assay with SK-MEL-2 melanoma, 42.2%; with EKVX NSCLC, 43.2%. Also, the growth in the assay with SN12C renal is 21%; in the assay with UO-31 renal it was 35.9%; in the assay on TK-10 renal, 36.5%; in the assay with ACHN renal it was 36.1%; in the assay on CAKI-1 renal it was 24%; in the assay with A498 renal it was -4.79% (active). In addition, the growth in the assay on CCRF-CEM leukemia is 19.7%; with MOLT-4 leukemia, 52.2%.

As for `N#Cc1c(-c2ccccc2)cc(-c2ccccc2)n(CCCCC(=O)NO)c1=O`, the growth in the assay with HCT-15 colon is 13.8%; in the assay on HT29 colon, 19.1%; in the assay with SNB-75 CNS it was -8.42% (active); with SNB-19 CNS, 43.3%; in the assay with U251 CNS, 29.1%; with PC-3 prostate, 32.9%. The growth was -53% (active) in the assay on SK-MEL-5 melanoma; 2.89% (active) in the assay on UACC-62 melanoma; -54.9% (active) in the assay on LOX IMVI melanoma; 17.6% with SK-MEL-28 melanoma; 40.6% in the assay with SK-MEL-2 melanoma; 30.6% with EKVX NSCLC. The growth in the assay on SN12C renal was 23.2%; in the assay on UO-31 renal, -51.6% (active); in the assay on TK-10 renal, 28.4%; with ACHN renal it was 2.83% (active); in the assay on CAKI-1 renal, 1% (active); in the assay on A498 renal it was 13.2%. In addition, the growth was 11.9% in the assay with CCRF-CEM leukemia and 11.4% in the assay with MOLT-4 leukemia.
